# Source: PubChem BioAssay
# Most compounds without a hit are left out; they make up all but 3.5% or so of the library.
# MITF primary = blocks human microphthalmia-associated transcription factor. O75030. inhibition, % at 2.6 µM. AlphaScreen MITF homodimerization, bead proximity signal. hit rate 0.91% among 650,000; in the data active = inhibition above about 50%;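 also: 0% = vehicle wells with protein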
# Target sequence (O75030 whole entry, looked up): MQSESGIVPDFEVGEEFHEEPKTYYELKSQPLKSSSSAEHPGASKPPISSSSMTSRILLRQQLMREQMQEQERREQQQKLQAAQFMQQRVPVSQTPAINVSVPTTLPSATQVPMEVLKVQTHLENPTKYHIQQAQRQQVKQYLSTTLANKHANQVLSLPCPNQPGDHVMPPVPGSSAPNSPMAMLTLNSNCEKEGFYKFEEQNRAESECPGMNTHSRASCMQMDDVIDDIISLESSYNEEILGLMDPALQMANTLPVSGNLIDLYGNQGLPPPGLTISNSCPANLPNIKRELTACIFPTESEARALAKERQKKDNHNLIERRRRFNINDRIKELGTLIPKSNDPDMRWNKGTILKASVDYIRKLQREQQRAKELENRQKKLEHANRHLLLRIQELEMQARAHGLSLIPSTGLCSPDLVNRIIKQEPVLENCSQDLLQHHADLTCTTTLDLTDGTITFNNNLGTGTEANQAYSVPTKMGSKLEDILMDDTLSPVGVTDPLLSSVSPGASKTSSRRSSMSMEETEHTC
# TEAD-YAP inh = TEAD-YAP interaction inhibition. HEK-TIYL cells, TEAD-Gal4/YAP UAS-luciferase luminescence. inhibition, % at 9.12 µM. hit rate 1.4% among 640,000. AID 1259422; in the data active = inhibition above about 32%;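 also: 0% = median of test compound wells and 100% = reference inhibitor wells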
# GPR151 activ = activates the human receptor GPR151 | PathHunter beta-arrestin GPR151 cells, luminescence | Q8TDV0 | AID 1508602 | hit rate 1% among 650,000 | activation, % at 11.2 µM; in the data active = activation above about 4.9%;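 also: 0% = median of compound wells and 100% = cells with positive control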
# FBW7 act = activators of human E3 ligase FBW7; Q969H0; AlphaScreen FBW7–phospho-cyclin E peptide binding, activator screen; normalized activity (activation), % at 26.1 µM; hit rate 0.13% among 650,000; in the data active = normalized activity above about 1.9%;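 also: purified mutant Fbw7 with reduced substrate affinity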
# Numbers without * were called inactive.
SMILES,MITF primary,TEAD-YAP inh,GPR151 activ,FBW7 act
CCC1=NN2C(=N)/C(=C/c3ccc(OCCSc4ccc(C)cc4)c(OC)c3)C(=O)N=C2S1,9,-19,-1,0
Cc1ccc(CSCC(=O)N/N=C/c2cccc3c2OCCO3)cc1,21,0,0,0
O=C(Nc1ccc(F)cc1)c1ccccc1Cl,14,-26,-1,1
Cc1cc(N/N=C/c2ccc(O)c(C)c2O)nc(-c2ccccc2O)n1,-2,42*,0,0
CN(C)/N=C/c1ccc(OC(=O)c2ccccn2)cc1,43,-5,-2,0
O=S(=O)(NCCc1ccccc1)c1ccc(I)cc1,-1,9,-2,0
N#Cc1c(N)nc2sc(C(N)=O)c(N)c2c1-c1cccs1,-8,42*,0,0
Cc1sc(NC(=O)c2ccc3c(c2)OCO3)c(C(N)=O)c1-c1ccccc1,-2,90*,0,0
CCOC(=O)c1ccc(-n2c(C)cn3c4c(=O)n(C)c(=O)n(C)c4nc23)cc1,-6,-1,1,0
CN(C)CCNC(=O)c1cc2c(-c3ccc(Cl)cc3)nn(C)c2s1,11,68*,-1,1
CC1(c2cccc(Cc3cccc(C4(C)CCCCC4)c3O)c2O)CCCCC1,12,6,-2,0
Cc1ccc(NC(=O)C(C)N2Cc3ccccc3C2=O)nc1 (stereo not given),5,82*,-1,0
CC1CCCCC12NC(=O)N(CC(=O)Nc1ccccc1-c1ccccc1)C2=O (stereo not given),0,-7,2,0
COc1cc(/C=N/NC(=O)Cn2cnc3c(=O)n(C)c(=O)n(C)c32)ccc1OCC#N,5,6,0,0
Cn1nnnc1SCc1cnc(-c2ccccc2)s1,10,-14,-1,0
COCCn1c2c(c(=O)[nH]c1=O)C(c1ccccc1)C1=C(N2)c2ccccc2C1=O (stereo not given),7,10,1,0
Cc1cc(-c2cnc(N3CCCC3)nc2C2CCN(C(=O)c3scnc3C)CC2)on1,-4,60*,1,0
Cc1cc(CN(C)C(=O)CC2(c3ccccc3C)CC(=O)N(Cc3cccnc3)C2=O)n[nH]1 (stereo not given),-5,-9,1,0
NC(=O)C(=O)N/N=C1\CCc2ccccc21,5,-2,0,0
Cc1ccc(C)c(-n2c(C)cc(/C=C3/C(=N)N4C=CSC4=NC3=O)c2C)c1,17,18,1,0
Cc1ccc2oc3nn(-c4ccccc4)c(=O)c-3cc2c1,9,53*,-1,1
Cc1cccc(Cc2cnc(NC(=O)COc3ccccc3C)s2)c1,-2,54*,1,0
c1cnc(Nc2nc(NC3CC3)c3ncn(-c4ccsc4)c3n2)nc1,9,50*,2,0
Cn1nnnc1SCCNCc1ccc(-c2ccc(Cl)cc2Cl)o1,-6,-2,-1,0
CCN(CC)CCN(C)Cc1ccccc1Cl,46,6,0,0
SMILES,MITF primary,TEAD-YAP inh,GPR151 activ,FBW7 act
C1CN(c2nc3nonc3nc2N2CCOCC2)CCO1,10,2,0,0
CCOCCn1c(=O)c2c(nc3oc(C)cn32)n(C)c1=O,23,-16,-2,1
COc1ccc(C2Nc3ccccc3C(=O)N2c2ccc(F)cc2)cc1CSc1ccccn1 (stereo not given),-8,-39,2,0
O=C(O)C/C(=C\c1ccc(N2CCOCC2)cc1)c1nc2ccccc2s1,-4,75*,-1,0
COc1ccc(CC(=O)NNC(=S)Nc2ccccc2)cc1Cl,-4,-7,-2,0
Cc1cnc(Nc2nc3ccccc3n2C)nc1Nc1ccc2c(c1)OCO2,4,32*,0,0
N[C@H](Cc1cc(F)cc(F)c1)c1nc2ccc(-c3ccncc3)cc2[nH]1,7,-6,0,-1
CC(C)=CCC/C(C)=C/CC(C)(C)CNCCN1CCNCC1,-4,58*,-2,1
Cc1ccc(C(=O)Nc2cc3ccccc3oc2=O)cc1,8,86*,-2,0
CN(C)c1ccc(/C=N/NC(=O)C23CC4CC(CC(C4)C2)C3)cc1,13,-43,-1,0
CC1CCCC(NCc2c(C(=O)O)n(Cc3ccccc3Cl)c3ccccc23)C1C (stereo not given),-6,2,-1,0
CC1(C)CC(N2CCCCC2)=CC(=[N+]2CCCCC2)C1,5,75*,2,0
CNC(=O)c1ccccc1Nc1cc(NC(=O)Cc2c(Cl)cccc2Cl)ncc1C(F)(F)F,12,56*,-1,0
COc1ccc(C2=C(O)C(C)N(c3ccccc3)C2=N)cc1OC (stereo not given),-4,-2,-1,0
Cc1cc(C(=O)N/N=C2\CCCC(=O)C2)c2ccccc2n1,-7,40*,0,0
CC(C)(C)C1CCc2c(sc(NC(=O)CN3CCNCC3)c2C(N)=O)C1 (stereo not given),10,3,0,1
COc1ccc(N2CCN(Cc3ccc(OC)cc3OC)CC2)cc1,39,-14,0,0
N#C/C(=C\c1ccc(O)c(O)c1)c1nc(-c2ccc3c(c2)OCO3)cs1,58*,18,0,0
CCOc1ccc(C(=O)Nc2ccccc2C#N)cc1[N+](=O)[O-],-9,11,2,0
CCCCC(=O)NCCNc1nc(C)nc2sc3c(c12)CCCC3,10,33*,1,0
CCNc1nc(C)cc(NCc2ccccc2)n1,5,-7,1,0
COC(=O)c1cn(NC(=O)c2ccccn2)c(=O)c2ccccc12,100*,62*,-1,0
CC(C)NC(=O)c1cc(-c2cccnc2)nc2ccccc12,10,5,-1,0
COc1ccc(OC)c(CNc2ncc(-c3cccc(Br)c3)n2C)c1,25,43*,0,0
Cc1ccc(S(=O)(=O)NC(=O)Nc2ccc(-c3nc4ccc(C)cc4s3)cc2)cc1,16,91*,-9,0
SMILES,MITF primary,TEAD-YAP inh,GPR151 activ,FBW7 act
C=CCc1cccc(Cl)c1OCCCN1CCN(C)CC1,19,2,-1,0
COc1ccc(-c2noc(CC(=O)Nc3cccc(Cl)c3)n2)cc1,-4,9,-1,0
COc1ccc(/C=C2/SC(=Nc3ccc(F)cc3)NC2=O)c(OC)c1,7,42*,4,0
FC(F)(F)c1cccc(-c2cnc3ccc(NCCc4cccnc4)nn23)c1,21,37*,1,1
O=C(O)c1c[nH]c2ccc(S(=O)(=O)N3CCCc4ccccc43)cc2c1=O,1,48*,1,0
C/C(=N\N=C(N)N)c1ccc(N2CCOCC2)cc1,-6,52*,0,0
CC(=O)NCCc1nc2cc(NC(=O)c3ccco3)ccc2n1C,-1,-25,1,0
NC(=O)c1ccccc1Nc1nc(Nc2ccc(N3CCCC3=O)cc2)ncc1Cl,-5,78*,3,0
Cc1[nH]cnc1CN1CCCC(C(=O)c2ccc(Oc3ccccc3)cc2)C1 (stereo not given),9,33*,1,0
COc1ccc(-c2n[nH]c(=S)n2C(C)C)cc1,-7,-6,-1,0
O=C(N/N=C\c1ccc(O)cc1O)c1ccc(=O)[nH]n1,60*,3,1,-3
O=C1N=C(N2CCCC2)S/C1=C\C=C\c1ccccc1,-1,78*,0,0
O=C1NCCN(Cc2cccc(Oc3ccccc3)c2)C1CC(=O)N1CCCC1 (stereo not given),8,8,1,0
CSC1=NC(=Nc2cccc(C)c2)C2(CCCCC2)N1c1cc([N+](=O)[O-])ccc1C,11,-3,0,0
